High-throughput results as filed in PubChem BioAssay.
TDP1 inh – TDP1 (human) enzyme inhibition. Q9NUW8. recombinant TDP1, AlphaScreen DNA substrate cleavage. Potency, µM (titrated, usually from 130 µM), for the others: at the highest dose activity change, negative = inhibition, usual class: inhibitors. 350,000 compounds, 0.28% hits; also: potency is read from the fitted curve at half-maximal effect; nearly all actives have a fitted effect of over 40% in size
Target sequence (Q9NUW8 whole entry, looked up): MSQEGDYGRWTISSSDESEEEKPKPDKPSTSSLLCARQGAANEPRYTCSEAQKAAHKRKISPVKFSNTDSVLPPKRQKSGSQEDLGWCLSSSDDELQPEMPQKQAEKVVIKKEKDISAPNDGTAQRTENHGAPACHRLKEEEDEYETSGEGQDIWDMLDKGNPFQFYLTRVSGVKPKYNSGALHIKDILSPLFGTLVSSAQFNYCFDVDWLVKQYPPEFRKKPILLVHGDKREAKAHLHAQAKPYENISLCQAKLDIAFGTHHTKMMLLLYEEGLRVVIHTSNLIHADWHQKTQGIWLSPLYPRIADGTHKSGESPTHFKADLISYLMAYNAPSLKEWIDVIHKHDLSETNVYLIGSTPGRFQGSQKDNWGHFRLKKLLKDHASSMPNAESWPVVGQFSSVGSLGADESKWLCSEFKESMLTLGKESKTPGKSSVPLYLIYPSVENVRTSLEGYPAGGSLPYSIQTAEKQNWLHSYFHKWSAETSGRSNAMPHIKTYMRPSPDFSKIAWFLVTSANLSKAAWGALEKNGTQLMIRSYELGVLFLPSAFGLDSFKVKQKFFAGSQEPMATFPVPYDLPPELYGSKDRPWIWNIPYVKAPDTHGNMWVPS
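Steps: enzyme plus compound, 15 min RT; add biotin/phosphotyrosine-FITC oligonucleotide (15 nM final), react 5 min; add donor/acceptor beads (10 ug/ml final), 10 min; read AlphaScreen. Tdp1 at 1 nM final.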
WRN inhibitor – WRN helicase (human) inhibition; Q14191; WRN helicase unwinding, fluorescent forked duplex, kinetic; 360,000 compounds, 0.46% hits; Potency, µM (doses to about 114 µM), without a hit: top-dose activity change, negative = inhibition, usual class: inhibitors; also: potency is read from the fitted curve at half-maximal effect; nearly all actives have a fitted effect of over 55% in size
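Primary qHTS, 1536-well format. 20 nM WRN + compound, 15 min RT; start with 100 nM forked fluorophore/quencher duplex, 2 mM ATP (final); kinetic read ex 525/em 598 nm.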
FEN1 inhibitor – inhibitors of human flap endonuclease 1; Recombinant FEN1 flap cleavage, fluorescence, 15 min; Potency, µM (series often up to 114 µM), for the others: at the top dose activity change, negative = inhibition, most hits filed as inhibitors; 390,000 compounds, 0.35% hits; also: potency is read from the fitted curve at half-maximal effect; nearly all actives have a fitted effect of over 65% in size
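Reaction started by adding substrate (50 nM final) to 10 nM enzyme after 15 min room-temperature compound preincubation. Reads at 0 and 15 min, with data normalized and fitted to a four-parameter Hill equation.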
Tb PFK inh – T. brucei PFK enzyme inhibition; 330,000 compounds, 0.17% hits; T. brucei PFK, ADP-Glo luminescence; Potency, µM (doses to about 57.5 µM), for inactives: at the top dose activity, negative = inhibition, hits mostly inhibitors; AID 485367; O15648;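 also: potency is read from the fitted curve at half-maximal effect; 0% = uninhibited 1x PFK enzyme wells and -100% = no-enzyme wells; nearly all actives have a fitted effect of over 60% in size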
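Activity is normalized to no-enzyme wells (full inhibition) and 1.25 nM enzyme wells (no inhibition). Reaction: 0.5 mM F6P, 0.1 mM ATP, 45 min RT, ADP-Glo luminescence; concentration-response curves fitted and classed by quality.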
PGK inhibitor – inhibitors of T. brucei phosphoglycerate kinase | Potency, µM (titrated, usually from 57.5 µM), without a hit: at the highest dose activity change, negative = inhibition, hits mostly inhibitors | PGK/GAPDH coupled, Kinase-Glo luminescence, 60 min | AID 602233 | P07378 | 380,000 compounds, 0.043% hits; also: potency is read from the fitted curve at half-maximal effect; nearly all actives have a fitted effect of over 60% in size
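Recombinant glycosomal PGK reaction used 1,3-bisphosphoglycerate generated in-well by GAPDH (100nM final) in 100mM TEA pH 7.6, 5mM MgCl2, 0.01% Tween-20. After 60 minutes at room temperature, ATP was read by Kinase-Glo Plus luminescence end-point.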
PI5P4K alpha inh – inhibitors of human PI5P4K alpha; PI5P4Kalpha enzyme, ADP-Glo luminescence, 60 min; active compounds read low; P48426; max response, %; 330,000 compounds, 1.2% hits; active = max response of -50% or lower; inconclusive = between -30% and -50%; inactive = -30% or higher; also: value at the top dose of about 77 µM
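ADP-Glo luminescence end-point read after a 60 min room-temperature kinase reaction of PI5P4Kalpha plus substrate, initiated with ATP at 5 microM final. Buffer: 0.038 M HEPES pH 7.4, EGTA, 0.1% CHAPS, 5% DMSO.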
ADP-Glo interf – counter-screen for PI5P4K inhibitors: ADP-Glo detection interference, no enzyme; ADP-Glo detection counter-screen, luciferase luminescence, no enzyme; shares compounds with PI5P4K alpha inh; AID 743285; 1,100 tested, under 10 active; Potency, µM (doses to about 76.9 µM), for the others: at the highest dose activity change, negative = inhibition, hits mostly inhibitors
* hit, by the source's call; [ ] = remark or other dose. Shown are actives, neighbours in structure and some others; about 1.5% of the full set was active somewhere. Unless noted, calls follow the shape of the dose curve; as a rule, active = well fitted curve in the direction sought with a large enough effect; inconclusive = small, poorly fitted or top-dose-only effect, or another doubt; inactive = no such curve, though single readings can be large; an effect the other way counts as inactive or inconclusive. Unless noted, % is scaled to controls: 0 for no effect and ±100 for the full control effect.

What do the screens show for `CCCn1c(C)cc(-c2csc(N)n2)c1C`?
TDP1 inh: -5%; WRN inhibitor: -31%; FEN1 inhibitor: inconclusive; Tb PFK inh: 0%; PGK inhibitor: -1%; PI5P4K alpha inh: -58*; ADP-Glo interf: -8%

Results for Cc1ccc2oc(=O)c(/C=C(\O)c3ccco3)nc2c1 ?
TDP1 inh: 0%; WRN inhibitor: 1%; FEN1 inhibitor: 9%; Tb PFK inh: -9%; PGK inhibitor: inactive; PI5P4K alpha inh: 2

How did Cc1ccc(N=Nc2ccc3ccccc3c2O)cc1 do in these assays?
WRN inhibitor: inconclusive; FEN1 inhibitor: 6%; Tb PFK inh: 0%; PGK inhibitor: inconclusive; PI5P4K alpha inh: 48

Results for CNC(=O)c1nc(C)n(-c2ccc(Cl)cc2Cl)n1 ?
TDP1 inh: -1%; WRN inhibitor: 79µM*; FEN1 inhibitor: -2%; Tb PFK inh: 0%; PGK inhibitor: inactive; PI5P4K alpha inh: -93*; ADP-Glo interf: -7%

Results for CCCCCCCCN1C(=O)[C@H](CC(=O)NCc2ccc(C)o2)C[C@@]2(C(=O)OC)CC(C)(C)CC=C12 ?
WRN inhibitor: -4%; PI5P4K alpha inh: -51*; ADP-Glo interf: -1%

How did N#Cc1ccc(/C=C2\C=Cc3ccccc32)cc1 do in these assays?
FEN1 inhibitor: 12%

How did Oc1cc(Nc2ccc(N3CCCCC3)cc2)cc2cccnc12 do in these assays?
Tb PFK inh: -1%

What do the screens show for `O=C(O)c1ccc(-c2nc(-c3cccc(C(F)(F)F)c3)cs2)cc1`?
TDP1 inh: 9%; WRN inhibitor: -7%; FEN1 inhibitor: 18%; Tb PFK inh: 3%; PGK inhibitor: 0%; PI5P4K alpha inh: -18

What do the screens show for `CCCCCC(=O)c1c(O)cc(OC)c(Cl)c1O`?
TDP1 inh: 2%

Results for CCCn1c(SCC(=O)Nc2cc(Cl)ccc2OC)nc(O)cc1=O ?
TDP1 inh: 0%[56.1 µM]; WRN inhibitor: -13%; FEN1 inhibitor: 11%; Tb PFK inh: -1%; PGK inhibitor: -1%; PI5P4K alpha inh: inconclusive

What do the screens show for `Oc1ccc(NCc2ccccc2F)c2cccnc12`?
TDP1 inh: 4%

Results for Cc1ccc(CNc2ncnc3ccc(-c4ccc(CO)o4)cc23)o1 ?
ADP-Glo interf: 5%

Results for CCOc1ccc(S(=O)(=O)N(C(=O)c2ccco2)c2cc3sc(=O)oc3c3ccccc23)cc1 ?
TDP1 inh: 11%; WRN inhibitor: inconclusive; FEN1 inhibitor: 1%; Tb PFK inh: -9%; PGK inhibitor: 1%; PI5P4K alpha inh: -58*; ADP-Glo interf: 2%

How did NC(=O)c1ccsc1NC(=O)c1ccc([N+](=O)[O-])o1 do in these assays?
TDP1 inh: 1%; WRN inhibitor: -9%[11.6 µM]; FEN1 inhibitor: inconclusive; Tb PFK inh: -5%; PGK inhibitor: -2%; PI5P4K alpha inh: -52*; ADP-Glo interf: -15%

What do the screens show for `O/N=C(/C[n+]1ccsc1)c1ccc(I)cc1`?
FEN1 inhibitor: -14%

Results for Cc1oc2ccc(OCc3c(F)cccc3Cl)cc2c1C(=O)O ?
WRN inhibitor: -5%; FEN1 inhibitor: -2%; Tb PFK inh: 0%; PGK inhibitor: -8%; PI5P4K alpha inh: -55*; ADP-Glo interf: -2%

How did CCCCNC(=O)c1ccc2nc(-c3ccco3)c(-c3ccco3)nc2c1 do in these assays?
TDP1 inh: -8%; WRN inhibitor: 79µM*; FEN1 inhibitor: 40µM*; Tb PFK inh: -15%; PGK inhibitor: -8%; PI5P4K alpha inh: -73*; ADP-Glo interf: -10%

How did N#CC1=C(N)Oc2cc(O)c(C=Nc3ccccc3)cc2C1c1ccccc1 (centres undefined) do in these assays?
TDP1 inh: 3%; WRN inhibitor: -19%; FEN1 inhibitor: 0%; Tb PFK inh: -2%; PGK inhibitor: 0%; PI5P4K alpha inh: -26

What do the screens show for `COc1ccccc1N=C1SCC(=O)N1Cc1ccco1`?
WRN inhibitor: -10%; FEN1 inhibitor: -7%; Tb PFK inh: -4%; PGK inhibitor: -7%; PI5P4K alpha inh: -8

What do the screens show for `CC1CCN(C(=O)C(C)OC(=O)c2ccc(S(C)(=O)=O)c([N+](=O)[O-])c2)CC1` (centres undefined)?
TDP1 inh: 0%; FEN1 inhibitor: -4%

What do the screens show for `Nc1nc(N)c2cc([N+](=O)[O-])ccc2n1`?
WRN inhibitor: -32%; FEN1 inhibitor: inconclusive; PGK inhibitor: -7%; PI5P4K alpha inh: -22

Results for O=C(O)c1ccc2nc(C(F)(F)F)[nH]c2c1 ?
TDP1 inh: -9%; WRN inhibitor: -5%; FEN1 inhibitor: 0%; Tb PFK inh: 0%; PGK inhibitor: -2%; PI5P4K alpha inh: 0
